The source of these data is ChEMBL document CHEMBL3988442, “University of Dundee, Small-Polar-MMV Screening Library” (2021).

In all, about 48,000 compounds went through this assay and about 13,000 (27%) showed an effect of 50% or more. The list shows a part of the results.

For this assay, the system named is Wolbachia pipientis. Description: Anti-Wolbachia Cell-Based Screen. The class given is functional. The conditions noted are these: 5 µM. Also on record: scale not given: in the data most compounds retested in dose-response had high values.
`Cc1ccccc1C(C)NC(=O)CN1CCN(Cc2ccc(Cl)s2)CC1` (stereo unspecified): the “Percent Effect” value was -0.8834%.
Consider `O=S(=O)(NC1CCN(CC(F)(F)F)C1)c1cc(F)cc(F)c1` (stereo unspecified), for which the “Percent Effect” value is -11.02%.
Consider `CSc1ccc(C(=O)N2CC(=O)N(Cc3ccccc3)CC(O)C2)cc1` (stereo unspecified), for which the “Percent Effect” value is on record as 97.14%.
The result for `CC[C@H]1CN(C(=O)C(C)(C)C)CC[C@H]1CC(=O)O` reads 0.9693%; that for `CCOC(=O)C(C)NC(=O)CCc1ccc(F)cc1` (stereo unspecified), 2.833%.
The result for `CN(C)CCN1CCO[C@H]2CN(C(=O)C3CCOCC3)C[C@H]21` reads -13.47%; that for `CCS(=O)(=O)CC(=O)Nc1cccc2c1CN(CC(C)C)C2`, -13.69%; that for `COCC1CN(C(=O)Cc2ccc(F)cc2)Cc2ccnn2C1` (stereo unspecified), 27.63%.
`CN1CCCN(C(=O)c2cnc(C(C)(C)C)nc2O)CC1`: the “Percent Effect” value is reported as -12.59%.
Consider `CN(Cc1cn2c(n1)CN(Cc1ccc(F)cc1)CC2)Cc1ccco1.O=C(O)C(F)(F)F.O=C(O)C(F)(F)F`, for which the “Percent Effect” value is reported as 12.2%.
Consider `CCCc1cc(NCc2nc(COC)no2)n2nccc2n1`, for which the “Percent Effect” value was -5.978%.
With `Cc1ccc(CN(C)C)cc1NC(=O)C1CC1` the figure was -4.043%.
With `O=C(NCCN1CCOC1=O)c1ccc2sccc2c1` the figure was -4.154%; with `CC(C)NC(=O)CN(C)C1CCN(c2cnc3ccccc3n2)CC1`, -13.33%; with `Cc1ccc(CNC(c2ccc(F)cc2)c2nccn2C)o1` (stereo unspecified), 6.945%.
With `COc1cccc(CN2CCC(c3nnc(-c4cnc(C)cn4)o3)C2)c1` (stereo unspecified) the figure was 84.16%; with `O=C(O)C(F)(F)F.O=C(O)C(F)(F)F.O=C(O)C(F)(F)F.O=C(O)c1cc2c(nc1-c1ccncc1)CCN(C1CCOC1)CC2` (stereo unspecified), -8.005%; with `CC(=O)N1CCC(C(=O)N2CCOC(CC3CCCCC3)C2)CC1` (stereo unspecified), -4.464%.
Turning to `CCc1nccn1CCC(=O)N1CC[C@H](CO)[C@H](O)C1`, the “Percent Effect” value is given as -12.26%.
On to `N#Cc1ccc(CN2CCCN(C(=O)CCn3cncn3)CC2)cc1`, for which the “Percent Effect” value came to -4.749%.
Take `CC(C)Cc1cc(C(=O)NC(C)(C)c2nnc(N)s2)n(C)n1`: the “Percent Effect” value was -11.71%.
For the molecule `O=C(c1cccnc1)N1CCCC1C1CCN(Cc2ccccc2)CC1` (stereo unspecified), the “Percent Effect” value came to -39.09%.
The result for `O=C([C@@H]1CCO[C@@H]2CCN(CC3CC3)C[C@H]21)N1CCCC1` reads -26.98%.
The result for `O=C(C1CC(F)(F)C1)N1C[C@@H]2CN(Cc3ccoc3)CCO[C@@H]2C1` reads 97.76%; that for `Cc1cc(NC(=O)N2CCN(C)CC2C)n(Cc2ccccc2)n1` (stereo unspecified), -3.69%.
In the case of `COc1ccccc1Oc1ncccc1CNC(=O)C(C)CN` (stereo unspecified), the “Percent Effect” value is reported as 1.057%.
The result for `c1coc(-c2nc(CNC3CCC4(CCNCC4)CC3)no2)c1` reads 99.09%; that for `COCCN(C)c1ccc(NCc2cscn2)nc1`, 1.249%; that for `CC(C)n1c2ccccc2c2c1cc(C(=O)N(C)C)n2C`, 109.8%.
As to `COc1ncccc1-c1nc(-c2ccccn2)nn1C1CCS(=O)(=O)C1` (stereo unspecified), the “Percent Effect” value was 10.63%.
Consider `Cc1cc(N2CCCN(C(=O)CSCC3CC3)CC2)ccn1`, for which the “Percent Effect” value came out at 97.17%.
With `COc1ccc(C)cc1CN1CCN(Cc2nccn2C)CC1` the figure was -6.315%; with `C[C@@H]1CN(c2ccc3c(Cl)ccnc3c2F)CC(C(N)=O)O1` (stereo partly specified), -9.196%; with `CC(=O)c1ccccc1NC(=O)CCN1CCSCC1`, -1.71%.
Regarding `CCS(=O)(=O)N1CCC(n2nc(-c3cc(C)oc3C)ccc2=O)CC1`, the “Percent Effect” value stood at 128.2%.
Take `Cl.O=C(c1cccnc1)N1CCC2(CC1)CNc1c(F)cccc12`: the “Percent Effect” value stood at 106.5%.
For the molecule `COc1ccc2c(c1)CN(CC(=O)NC1CCCC1)CC2`, the “Percent Effect” value is recorded as 115.8%.
Consider `CC(C)(C)CC(=O)NC[C@H]1OC[C@@H](NC2CCC(F)(F)CC2)[C@@H]1O`, for which the “Percent Effect” value is -11.06%.
With `COCCCSc1ccc(NC(=O)Nc2cn[nH]c2)cc1`, the “Percent Effect” value is recorded as 3.134%.
With `CN(CC1CC1)c1ccc2ccc(C(=O)NC3CCCCC3)cn12` the figure was 118%.
`CCc1nc(C2CCCN(C(=O)c3cccc4c3ccn4C)C2)no1` (stereo unspecified): the “Percent Effect” value came out at -5.539%.
Turning to `CN(Cc1cccnc1)Cc1cn2c(n1)CN(C1CCOC1)CC2.O=C(O)C(F)(F)F.O=C(O)C(F)(F)F.O=C(O)C(F)(F)F` (stereo unspecified), the “Percent Effect” value is 86.19%.
The result for `CC(C)CC(O)C1CCN(C(=O)c2ccc(C(C)C)[nH]c2=O)CC1` (stereo unspecified) reads -16.76%; that for `NS(=O)(=O)NCc1cc(-c2ccc(C(F)(F)F)cc2)n[nH]1`, 103.6%; that for `CS(=O)(=O)NCCCN1CCCCC1c1cc2ccccc2[nH]1` (stereo unspecified), 5.136%.
For `CC(C)C(NC(=O)c1ccc(=O)[nH]c1)c1nnc2n1CCNCC2` (stereo unspecified), the “Percent Effect” value was 5.765%.
With `O=c1[nH]c(N2CCOCC2)nc2c1CN(Cc1cccnc1)CC2` the figure was 111.6%; with `Cc1ccc(C)c(C(C(=O)O)N2CCCN(Cc3ccccn3)CC2)c1` (stereo unspecified), 19.25%.
The result for `Cc1cnn(CC2CN(CC(=O)Nc3sccc3C#N)CCO2)c1` (stereo unspecified) reads -6.28%.
As to `CN(Cc1n[nH]c2c1CCCC2)c1cc(N2CCOCC2)nc(N)n1`, the “Percent Effect” value was 14.47%.
With `O=C(O)C(F)(F)F.O=C(c1n[nH]c2c1CCN(Cc1nccs1)C2)N1CCCC1` the figure was 1.297%; with `NC(=O)CN1CCC(NC2CCCCc3ccccc32)CC1` (stereo unspecified), -5.758%; with `FC(F)(F)c1ccnc(N2CCCN(C3CCOCC3)CC2)c1`, -6.382%.
The result for `COC1CCN(S(=O)(=O)N2CC[C@@](O)(C3CCC3)[C@H](C)C2)CC1` reads -8.21%; that for `CC1(C)CN(S(=O)(=O)N2CCCC2)CC1c1ccccc1` (stereo unspecified), -16.61%; that for `CC(=O)N1CCCN(Cc2nnc(C(C)(C)C)o2)CC1`, -4.735%.
In the case of `Cn1ccnc1CCNS(=O)(=O)c1ccc(Br)cc1`, the “Percent Effect” value was -0.8619%.
The result for `COCCC(=O)N1CCOCC(Cc2ccc3c(ccn3C)c2)C1` (stereo unspecified) reads 165.7%; that for `Cn1cc(C(=O)NC[C@@H]2OC[C@H]3CN(S(C)(=O)=O)CC[C@H]32)cn1`, -9.663%; that for `Cc1ncsc1CCN(C)C(=O)C(c1cccnc1)N1CCOCC1` (stereo unspecified), 2.321%.
The result for `CCOC(=O)CCCN1CCCC(C(=O)Nc2ccc(Cl)cn2)C1` (stereo unspecified) reads -9.707%.
With `Cc1n[nH]c(C)c1CN1CCC(c2cc(C(C)C)n[nH]2)CC1` the figure was 7.572%.
Consider `Cc1ccc(C)c(-n2ccc3nc(N4CCCC4)ncc3c2=O)c1`, for which the “Percent Effect” value is -2.601%.
Turning to `Cc1cc(NCCNc2ccc(C#N)cn2)nc(C)n1`, the “Percent Effect” value is reported as -1.6%.
The result for `COCCNc1nc(C)nc2c1CCN(C[C@H]1CC[C@@H](N)CC1)CC2` reads 85.9%; that for `CS(=O)(=O)N1CCCC(Cc2cncc(-c3ccccc3C(=O)O)n2)C1` (stereo unspecified), 106.5%; that for `CN1CCN([C@@H]2CCN(CC3=Cc4cc(Cl)ccc4OC3)C[C@H]2O)CC1`, -16.81%.
In the case of `CC1=CCN(C(=O)Nc2ccccc2N2CCOC2=O)CC1`, the “Percent Effect” value is recorded as 8.909%.
In the case of `N#CCCN(CC(=O)Nc1ccc(Br)cc1Cl)Cc1cccnc1`, the “Percent Effect” value was found to be -15.5%.
With `Cc1cc(C)c(OCC(=O)NS(=O)(=O)c2c(C)noc2C)c(C)c1` the figure was 0.8796%; with `COCc1nc(N(C)CCSc2ccccc2)c2cnn(C)c2n1`, -20.02%.
With `Cc1cc(F)ccc1N1CCCC(NC(=O)CCc2ccncc2)C1` (stereo unspecified) the figure was 111.2%; with `CC(C)CCc1nc(CN2CCOC(Cn3cncn3)C2)cs1` (stereo unspecified), 124.3%; with `CC(NS(=O)(=O)N(C)C)c1cccc(-n2cccn2)c1` (stereo unspecified), -7.408%.
Turning to `COCCN1C[C@@H](C)[C@@]2(COCCN(C(=O)c3cnc(C)cn3)C2)C1.O=C(O)C(F)(F)F`, the “Percent Effect” value is -26.1%.
Consider `CN(Cc1ccsc1)C(=O)c1cccc(S(=O)(=O)NC(C)(C)C)c1`, for which the “Percent Effect” value is 0.007999%.
With `CC(C)NC(=O)C1Cc2nc(-c3ccsc3)sc2N1CC1CC1` (stereo unspecified) the figure was 78.87%.
Turning to `CC1=Nc2c(c(=O)[nH]n2C2CCCC2)C(c2cccnc2)S1` (stereo unspecified), the “Percent Effect” value stood at 106.9%.
Take `CN1CCN(Cc2nnc(C3CCN(CC4CC4)CC3)n2C)CC1`: the “Percent Effect” value is recorded as -21.66%.
With `Cc1nnc2n1CCN(Cc1ncc(-c3ccc(Cl)cc3)o1)C2` the figure was -13.18%.
With `CCSc1ncc(Cl)c(C(=O)NC(CCSC)C(=O)O)n1` (stereo unspecified), the “Percent Effect” value was determined as 88.5%.
With `CCC(C)N(Cc1ccncc1)Cc1cccc(Cn2cccn2)c1` (stereo unspecified) the figure was -14.79%.
The result for `O=C(Nc1cccs1)N(CCO)CCOCC(F)(F)F` reads 5.099%.
As for `Cc1cc(CN(C)C(=O)C2CCCN(C(=O)c3ccc(Cl)cc3)C2)no1` (stereo unspecified), the “Percent Effect” value is recorded as -5.924%.
For `CCCn1[nH]cc/c1=N\C(=O)CN1CCc2cnc(C(C)C)nc2C1`, the “Percent Effect” value came out at 129.2%.
As for `O=C(O)C(F)(F)F.O=C(c1ccco1)N1CC2(CCNCC2)c2cc(Cl)ccc21`, the “Percent Effect” value is on record as 104.6%.
As for `CCN1CC(C(=O)N2CCc3cc(C(N)=O)n(C)c3C2)CC1=O` (stereo unspecified), the “Percent Effect” value was determined as 10.03%.
For the molecule `CN1CC(Oc2ccccc2)=NC(SCC(=O)Nc2ccc(Cl)cc2)=N1`, the “Percent Effect” value is reported as 11.53%.
With `COc1ccc(F)c(CN2CCCC(O)(CNCC(C)(C)C)C2=O)c1` (stereo unspecified) the figure was 1.776%; with `Cc1nccn1CCC1CCCCN1Cc1ccc2c(c1)OCCO2` (stereo unspecified), 18.54%; with `O=C(NC1CCOCC1)C1CC(=O)N(Cc2ccccn2)C1` (stereo unspecified), -4.932%.
The result for `Nc1cc(CCC2CN(Cc3ccc4cc[nH]c4c3)CCO2)ccn1` (stereo unspecified) reads 120%.
On to `CCc1nnsc1C(=O)NCCCC(CC)(CC)C1OCCO1`, for which the “Percent Effect” value was -13.99%.
The result for `CN1CCC(Cc2noc(-c3cccc(Oc4ncccn4)c3)n2)CC1` reads 7.717%.
The result for `Cc1noc(-c2cnc(NC3CC3)nc2-c2ccco2)c1C` reads 112.5%; that for `CS(=O)(=O)c1snnc1C1CCCN(Cc2ccncc2)C1` (stereo unspecified), 95.13%.
